Among the data in article PMC7826789 (International Journal of Molecular Sciences, 2021) are Kinases covered values, retold here.

Molecules are shown by their SMILES.

For `CC(C)COC(=O)c1ccc2c(c1)/C(=C/Nc1ccc(S(N)(=O)=O)cc1)C(=O)N2` [GW416981X], in the assay with IKKE, the Kinases covered entry is recorded as “IKKE”. For `CN(C)C/C=C/C(=O)Nc1ccc(C(=O)Nc2cccc(Nc3ncc(Cl)c(-c4c[nH]c5ccccc45)n3)c2)cc1` [THZ1], in the assay with INSR, the Kinases covered entry was “INSR”.

Regarding `COc1cc(C)c(N(C)C(=O)CN(C)C)cc1Nc1nc(Nc2cccc(F)c2C(N)=O)c2cc[nH]c2n1` [GSK2219385], the Kinases covered entry with INSR is “INSR”. Regarding `Cl.O=C1Nc2ccc(-c3cccnc3)cc2C1=Cc1cc(Br)c(O)c(Br)c1` [GW429374A], the Kinases covered entry in the assay with IKBKE was “IKBKE”. Regarding `COC[C@@H](C)N[C@H]1CC[C@H](Nc2cc(-c3cccc(NCC4(C#N)CCOCC4)n3)c(Cl)cn2)CC1` [NVP-2], the Kinases covered result in the assay on IRAK1 is “IRAK1”.

As to `COc1cc(Nc2nccc(N3CCC(NC(=O)C4COc5ccccc5O4)C3)n2)cc(OC)c1OC` (centres unmarked) [GSK1379761], in the assay with JAK2, the Kinases covered entry is on record as “JAK2”. For the molecule `Cc1cc(O)cc(C)c1/C=C/c1cncc(C(N)=O)c1` [GW435821X], in the assay with IKBKE, the Kinases covered entry is given as “IKBKE”. `CCc1cc(Nc2nccc(-c3c(-c4ccc(OC)c(C(=O)Nc5c(F)cccc5F)c4)nc4ccccn34)n2)c(OC)cc1N1CCC(N2CCN(S(C)(=O)=O)CC2)CC1` [GSK1904529]: the Kinases covered result in the assay with INSR is reported as “INSR”. In the case of `Cc1cc(NC(=O)c2cccc(NC(=O)/C=C/CN(C)C)c2)ccc1Nc1nccc(-c2cccnc2)n1` [JNK-IN-7], the figures for the Kinases covered result in the assay with IRAK1, in the assay with JNK1 and with JNK2 were “IRAK1”, “JNK1” and “JNK2”, respectively. Regarding `C[C@@H]1CCN(C(=O)CO)C[C@@H]1N(C)c1ncnc2[nH]ccc12` [PFE-PKIS 34], the Kinases covered entry is recorded as “JAK2” in the assay with JAK2 and “JAK3” in the assay with JAK3. On to `NC(=O)c1cccnc1COc1cc(-c2ccc(N3CCOCC3)nc2)cc2ncccc12` [BI01125081], for which the Kinases covered entry in the assay with JAK2 is “JAK2”. In the case of `CNC(=O)c1c(F)cccc1Nc1nc(Nc2cc3c(cc2OC)CCN3C(=O)CN(C)C)nc2[nH]ccc12` [GSK1838705], in the assay with IRR, the Kinases covered result is reported as “IRR”.

For `CN(C)C(=O)/C(C#N)=C/c1ccc(-c2nc3cnc4[nH]ccc4c3n2C2CCCCC2)o1` [FM-381], the Kinases covered entry in the assay on JAK1 is recorded as “JAK1”; in the assay with JAK3, “JAK3”. As to `COc1cc(N2CCN(C(C)C)CC2)ccc1Nc1nc(Nc2ccc(F)cc2C(=O)NC[C@@H](O)CO)c2cc[nH]c2n1` [GSK1392956A], the Kinases covered result with INSR is recorded as “INSR”. As to `COc1cc2ncnc(Nc3ccc(F)c(Cl)c3)c2cc1O[C@H]1CC[C@H](N)CC1` [BIBW3133BS], the Kinases covered entry with IRAK1 was “IRAK1”.

As to `COc1cc(/C=N/Nc2ncnc3[nH]ncc23)ccc1O` [GW578748X], the Kinases covered result with IKBKE is “IKBKE”.
